The text below walks through data of ChEMBL document CHEMBL3988442, “University of Dundee, Small-Polar-MMV Screening Library” (2021).

Parameters in all cases: scale not given: direction of the effect not stated beside the values
Experiment [1] addresses Protein translocase subunit SecA (Escherichia coli (strain K12)) (UniProt P10408). Description: Assay to Identify E. coli SecA ATPase Inhibitors. The class given is functional. The settings on record: 30 µM.
For experiment [2], the target named is T1, Ubiquitin-activating enzyme e1, putative (Leishmania donovani (strain BPK282A1)) (UniProt E9BSI1).
T1 sequence (whole entry): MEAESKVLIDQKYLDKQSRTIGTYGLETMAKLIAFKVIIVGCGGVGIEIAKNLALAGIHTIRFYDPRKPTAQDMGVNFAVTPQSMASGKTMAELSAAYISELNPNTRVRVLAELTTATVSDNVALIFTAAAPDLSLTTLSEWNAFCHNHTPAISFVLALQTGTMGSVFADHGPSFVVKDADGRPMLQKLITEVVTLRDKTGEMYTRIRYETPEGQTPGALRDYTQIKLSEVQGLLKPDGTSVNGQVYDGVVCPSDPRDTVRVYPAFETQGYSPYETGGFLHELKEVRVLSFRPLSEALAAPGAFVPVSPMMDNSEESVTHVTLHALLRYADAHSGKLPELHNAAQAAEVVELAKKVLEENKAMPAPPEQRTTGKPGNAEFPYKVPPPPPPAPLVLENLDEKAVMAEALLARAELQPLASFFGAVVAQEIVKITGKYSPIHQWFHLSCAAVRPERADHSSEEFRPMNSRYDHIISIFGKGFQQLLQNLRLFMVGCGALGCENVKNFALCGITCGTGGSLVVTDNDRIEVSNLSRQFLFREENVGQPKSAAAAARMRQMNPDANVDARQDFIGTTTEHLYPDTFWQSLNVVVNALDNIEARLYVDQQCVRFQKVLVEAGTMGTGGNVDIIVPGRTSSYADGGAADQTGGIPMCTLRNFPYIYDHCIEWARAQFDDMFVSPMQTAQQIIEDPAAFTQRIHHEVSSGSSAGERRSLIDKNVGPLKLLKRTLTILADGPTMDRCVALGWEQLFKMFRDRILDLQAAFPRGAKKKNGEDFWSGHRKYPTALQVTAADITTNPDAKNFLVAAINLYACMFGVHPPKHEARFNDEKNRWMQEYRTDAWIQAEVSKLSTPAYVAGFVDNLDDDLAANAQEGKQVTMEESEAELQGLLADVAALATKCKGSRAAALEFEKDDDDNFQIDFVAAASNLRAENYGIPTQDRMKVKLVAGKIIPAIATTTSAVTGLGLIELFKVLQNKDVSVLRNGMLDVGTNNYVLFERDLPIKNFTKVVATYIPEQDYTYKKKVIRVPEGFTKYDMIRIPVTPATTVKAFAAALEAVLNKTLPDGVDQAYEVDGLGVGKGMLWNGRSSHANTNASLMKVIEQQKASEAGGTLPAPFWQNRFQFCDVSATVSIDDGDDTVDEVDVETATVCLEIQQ
Description: Leishmania donovani Ubiquitin Activating Enzyme (LdE1). Format: functional. The following applies: 30 µM.

Experiment [3] deals with T2, Aspartate--tRNA(Asp/Asn) ligase (Mycobacterium tuberculosis (strain ATCC 25618 / H37Rv)) (UniProt P9WFW3).
T2 sequence (whole entry): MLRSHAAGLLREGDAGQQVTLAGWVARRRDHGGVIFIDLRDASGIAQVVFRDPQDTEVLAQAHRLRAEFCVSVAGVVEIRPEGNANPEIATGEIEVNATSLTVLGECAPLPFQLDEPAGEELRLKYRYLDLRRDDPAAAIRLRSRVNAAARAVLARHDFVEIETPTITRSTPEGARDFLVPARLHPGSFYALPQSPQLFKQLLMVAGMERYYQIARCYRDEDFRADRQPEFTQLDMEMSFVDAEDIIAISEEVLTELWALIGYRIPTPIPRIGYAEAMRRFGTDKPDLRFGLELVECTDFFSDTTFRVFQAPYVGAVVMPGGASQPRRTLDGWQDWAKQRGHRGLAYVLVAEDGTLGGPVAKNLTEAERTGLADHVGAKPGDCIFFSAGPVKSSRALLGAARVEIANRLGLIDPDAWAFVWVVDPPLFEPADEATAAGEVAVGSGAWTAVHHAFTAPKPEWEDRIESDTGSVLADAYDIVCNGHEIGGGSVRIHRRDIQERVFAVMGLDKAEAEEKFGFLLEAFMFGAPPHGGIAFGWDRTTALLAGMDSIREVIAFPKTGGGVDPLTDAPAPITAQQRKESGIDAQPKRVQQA
Put plainly: Assay for Asp RNA synthetase-1 from Mycobacterium tuberculosis. The class given is functional. The settings on record: 30 µM.

For experiment [4], the target named is AMP-activated protein kinase, AMPK (Homo sapiens) (UniProt P54646+O43741+P54619+Q9UGJ0+Q9Y478+Q13131+Q9UGI9). Description: AMP-dependent Kinase enzyme assay. An in vitro enzyme assay that detects ADP turnover that is directly proportional to AMPK activity. This uses naive AMPK that is activated during the assay with MK-8722. Format: functional. The following applies: 30 µM.

For experiment [5], the target named is Sialic acid-binding Ig-like lectin 9 (Homo sapiens) (UniProt Q9Y336). Put plainly: Hs-Siglec9 ALPHAscreen SOP 20170721. The settings on record: 10 µM.
A further experiment concerns Trypanosoma cruzi. Description: Trypanosoma cruzi phosphomannomutase and mannose-1-phosphate guanylyltransferase assay. Format: functional. The following applies: 10 µM.
In experiment [6] the target is T3, Arginase-2, mitochondrial (Homo sapiens) (UniProt P78540).
T3 sequence (whole entry): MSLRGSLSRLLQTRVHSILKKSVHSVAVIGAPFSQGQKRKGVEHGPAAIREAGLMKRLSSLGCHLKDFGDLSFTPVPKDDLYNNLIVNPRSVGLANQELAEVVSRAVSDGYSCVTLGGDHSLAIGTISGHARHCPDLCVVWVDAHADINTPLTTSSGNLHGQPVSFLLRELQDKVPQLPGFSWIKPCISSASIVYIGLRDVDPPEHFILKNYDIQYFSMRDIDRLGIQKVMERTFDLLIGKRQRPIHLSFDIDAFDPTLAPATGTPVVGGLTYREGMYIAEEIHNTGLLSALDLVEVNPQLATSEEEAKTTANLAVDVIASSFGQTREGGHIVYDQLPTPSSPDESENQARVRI
Put plainly: in vitro enzyme assay to detect the production of urea directly proportional to the activity of Arginase II. Also: in the data most compounds retested in dose-response had high values. The settings on record: 33.3 µM. Format: functional.

The target in experiment [7] is T4, Proteasome subunit beta (Trypanosoma cruzi) (UniProt O96673).
T4 sequence (whole entry): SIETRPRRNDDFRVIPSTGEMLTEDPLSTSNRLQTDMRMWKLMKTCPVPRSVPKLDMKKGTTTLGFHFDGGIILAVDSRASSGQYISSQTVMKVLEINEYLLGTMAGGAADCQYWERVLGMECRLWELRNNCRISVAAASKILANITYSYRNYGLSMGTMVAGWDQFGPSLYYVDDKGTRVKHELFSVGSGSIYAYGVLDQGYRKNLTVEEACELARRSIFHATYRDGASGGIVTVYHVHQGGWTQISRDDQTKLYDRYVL
Description: Trypanosoma cruzi proteasome chymotrypsin-like activity (TcProtChymo) assay. Also: in the data most compounds retested in dose-response had high values. The class given is functional. The settings on record: 9.37 µM.

The species named for another experiment is Homo sapiens. Put plainly: To identify inhibition of the IFN signalling (Jak-Stat) pathway via expression of an eGFP reporter gene under the control of an IFN-stimulated response element (ISRE) containing MxA promoter. Format: functional. The following applies: 30 µM. (In general: In a reporter assay the amount or activity of a reporter protein is the signal.)

Experiment [8] deals with Shiga toxin 2 (Escherichia coli O157:H7) (UniProt P09385+P09386). Put plainly: E. coli 0.157:H7 Shiga Toxin SOP - stx2 screening assay. The class given is functional. The settings on record: 30 µM.
For experiment [9], the target named is T5, Tyrosyl-tRNA synthetase, putative (Trypanosoma cruzi (strain CL Brener)) (UniProt Q4DSP6).
T5 sequence (whole entry): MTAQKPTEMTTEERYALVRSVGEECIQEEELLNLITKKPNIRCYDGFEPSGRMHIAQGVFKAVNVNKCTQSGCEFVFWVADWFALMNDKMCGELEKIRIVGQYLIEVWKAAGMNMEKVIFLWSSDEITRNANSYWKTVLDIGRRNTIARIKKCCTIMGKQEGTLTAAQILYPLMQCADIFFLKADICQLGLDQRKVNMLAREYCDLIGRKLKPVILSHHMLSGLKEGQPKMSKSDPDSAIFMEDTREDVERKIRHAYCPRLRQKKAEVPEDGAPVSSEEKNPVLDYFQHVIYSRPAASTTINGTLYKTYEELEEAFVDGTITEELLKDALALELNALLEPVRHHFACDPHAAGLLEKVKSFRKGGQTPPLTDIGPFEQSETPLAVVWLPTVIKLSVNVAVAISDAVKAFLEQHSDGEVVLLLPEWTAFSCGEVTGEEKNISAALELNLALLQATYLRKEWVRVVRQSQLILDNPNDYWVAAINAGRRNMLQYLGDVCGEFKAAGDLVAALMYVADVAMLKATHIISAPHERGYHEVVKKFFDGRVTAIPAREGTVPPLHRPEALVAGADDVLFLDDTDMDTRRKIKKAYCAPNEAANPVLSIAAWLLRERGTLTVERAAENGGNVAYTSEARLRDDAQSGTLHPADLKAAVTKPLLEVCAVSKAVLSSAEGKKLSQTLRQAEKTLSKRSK
Put plainly: Trypanosoma cruzi tyrosyl tRNA synthetase (TcYRS) _High Tyrosine SOP. Also: in the data most compounds retested in dose-response had high values. The class given is functional. The following applies: 30 µM.

Experiment [10] concerns the target T5, Tyrosyl-tRNA synthetase, putative (Trypanosoma cruzi (strain CL Brener)). Description: Trypanosoma cruzi tyrosyl tRNA synthetase (TcYRS) SOP. The class given is functional. The following applies: 30 µM.
Experiment [11] has as its target Chromo domain-containing protein 1 (Saccharomyces cerevisiae (strain ATCC 204508 / S288c) (Baker's yeast)) (UniProt P32657). Description: ScCHD-1 Enzyme Inhibition Assay. Also: in the data most compounds retested in dose-response had high values. Format: functional. The settings on record: 30 µM.

For some of these results: Potency and affinity values are given separately.

Sequence of Sialic acid-binding Ig-like lectin 9 (Homo sapiens) (Q9Y336 whole entry): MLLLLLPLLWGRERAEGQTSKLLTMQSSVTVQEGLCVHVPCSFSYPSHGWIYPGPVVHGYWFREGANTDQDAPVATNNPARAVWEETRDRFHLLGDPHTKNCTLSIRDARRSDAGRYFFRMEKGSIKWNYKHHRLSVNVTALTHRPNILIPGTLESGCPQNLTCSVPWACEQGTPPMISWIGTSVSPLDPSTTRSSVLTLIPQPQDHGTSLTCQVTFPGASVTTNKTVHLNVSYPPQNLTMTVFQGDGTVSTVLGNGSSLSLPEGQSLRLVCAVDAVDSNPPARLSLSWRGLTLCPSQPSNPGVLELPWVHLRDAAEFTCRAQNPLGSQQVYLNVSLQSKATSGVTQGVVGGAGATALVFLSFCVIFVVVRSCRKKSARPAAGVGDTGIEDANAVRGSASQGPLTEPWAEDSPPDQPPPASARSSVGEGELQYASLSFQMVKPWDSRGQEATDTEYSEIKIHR
Sequence of Protein translocase subunit SecA (Escherichia coli (strain K12)) (P10408 whole entry): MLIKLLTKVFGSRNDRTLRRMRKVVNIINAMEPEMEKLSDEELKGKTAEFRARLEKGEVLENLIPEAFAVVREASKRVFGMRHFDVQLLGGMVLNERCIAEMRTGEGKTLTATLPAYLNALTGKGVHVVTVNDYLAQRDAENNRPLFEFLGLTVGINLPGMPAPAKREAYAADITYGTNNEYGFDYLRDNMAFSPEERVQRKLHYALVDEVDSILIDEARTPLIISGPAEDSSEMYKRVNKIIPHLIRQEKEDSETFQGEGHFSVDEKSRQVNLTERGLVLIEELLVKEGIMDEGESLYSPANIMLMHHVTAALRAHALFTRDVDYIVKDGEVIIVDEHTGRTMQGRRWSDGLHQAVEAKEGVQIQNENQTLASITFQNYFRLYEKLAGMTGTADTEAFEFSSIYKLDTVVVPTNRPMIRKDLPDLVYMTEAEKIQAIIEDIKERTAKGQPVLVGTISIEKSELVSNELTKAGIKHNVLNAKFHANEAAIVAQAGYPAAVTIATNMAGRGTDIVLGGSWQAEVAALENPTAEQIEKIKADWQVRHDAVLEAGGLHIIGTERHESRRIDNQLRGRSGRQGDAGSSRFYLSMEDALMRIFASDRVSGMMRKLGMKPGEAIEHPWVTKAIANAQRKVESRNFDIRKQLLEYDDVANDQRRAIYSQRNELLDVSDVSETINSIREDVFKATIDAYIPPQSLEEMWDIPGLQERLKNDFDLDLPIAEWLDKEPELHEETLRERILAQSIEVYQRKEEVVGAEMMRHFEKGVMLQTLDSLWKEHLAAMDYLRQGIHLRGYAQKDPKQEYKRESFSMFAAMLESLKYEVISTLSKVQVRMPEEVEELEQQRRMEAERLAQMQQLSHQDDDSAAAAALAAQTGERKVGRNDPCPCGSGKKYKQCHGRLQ
Sequence of Chromo domain-containing protein 1 (Saccharomyces cerevisiae (strain ATCC 204508 / S288c) (Baker's yeast)) (P32657 whole entry, the tested form may be a part): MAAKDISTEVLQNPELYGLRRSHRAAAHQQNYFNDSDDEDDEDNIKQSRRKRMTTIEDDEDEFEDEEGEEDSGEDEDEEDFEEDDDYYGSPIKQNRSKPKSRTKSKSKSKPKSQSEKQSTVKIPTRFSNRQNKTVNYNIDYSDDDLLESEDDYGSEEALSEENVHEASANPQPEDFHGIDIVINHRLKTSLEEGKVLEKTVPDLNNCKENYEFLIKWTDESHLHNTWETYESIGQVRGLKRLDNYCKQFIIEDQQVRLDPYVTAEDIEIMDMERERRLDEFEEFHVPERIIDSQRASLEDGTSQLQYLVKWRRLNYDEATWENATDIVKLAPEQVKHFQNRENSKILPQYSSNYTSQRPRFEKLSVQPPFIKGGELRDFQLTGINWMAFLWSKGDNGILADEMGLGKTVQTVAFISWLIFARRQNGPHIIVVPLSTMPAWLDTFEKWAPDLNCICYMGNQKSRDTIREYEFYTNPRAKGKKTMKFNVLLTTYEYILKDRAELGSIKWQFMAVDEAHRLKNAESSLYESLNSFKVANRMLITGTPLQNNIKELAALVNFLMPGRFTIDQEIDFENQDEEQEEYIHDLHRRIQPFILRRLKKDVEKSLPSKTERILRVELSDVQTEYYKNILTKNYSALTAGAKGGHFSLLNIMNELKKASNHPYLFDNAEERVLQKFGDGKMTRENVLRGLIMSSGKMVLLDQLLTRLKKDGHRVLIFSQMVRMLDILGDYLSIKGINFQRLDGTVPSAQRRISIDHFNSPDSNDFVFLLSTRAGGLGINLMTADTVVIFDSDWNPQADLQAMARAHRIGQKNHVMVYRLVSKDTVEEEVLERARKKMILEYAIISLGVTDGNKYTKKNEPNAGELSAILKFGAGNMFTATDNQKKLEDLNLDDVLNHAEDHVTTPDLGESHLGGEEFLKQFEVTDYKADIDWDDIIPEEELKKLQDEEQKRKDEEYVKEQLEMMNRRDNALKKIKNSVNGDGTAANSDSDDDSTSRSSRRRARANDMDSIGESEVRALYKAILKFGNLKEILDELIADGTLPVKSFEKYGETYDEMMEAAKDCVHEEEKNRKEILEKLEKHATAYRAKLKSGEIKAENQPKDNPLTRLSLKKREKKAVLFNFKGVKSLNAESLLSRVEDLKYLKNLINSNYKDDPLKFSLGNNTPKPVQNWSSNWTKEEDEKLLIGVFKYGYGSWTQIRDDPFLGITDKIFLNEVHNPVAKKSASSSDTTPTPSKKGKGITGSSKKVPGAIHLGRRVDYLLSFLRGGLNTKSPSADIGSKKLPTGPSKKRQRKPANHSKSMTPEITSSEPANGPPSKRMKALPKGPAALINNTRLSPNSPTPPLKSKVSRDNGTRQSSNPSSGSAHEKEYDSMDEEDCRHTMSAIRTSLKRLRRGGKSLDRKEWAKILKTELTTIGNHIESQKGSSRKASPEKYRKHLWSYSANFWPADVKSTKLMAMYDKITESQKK

Regarding `Cc1ncsc1CN1CC[C@H]2C[C@H](c3ccncn3)O[C@@H]2C1`, the Percent Effect in [1] is 1.18%; in experiment [2], 10.4%; in [3], 1.35%; in [4] it was 2.98%; in experiment [5], -6.01%; with Trypanosoma cruzi, -9.57%. Also, the Percent Effect is 0.645% in [6]; 9.4% in [7]; 24.2% in the experiment listed under Homo sapiens; 0.203% in [8]; 1.06% in experiment [9]; 6.41% in experiment [10]. The Percent Effect in [11] is -5.8%.
Regarding `CC(C)NC(=O)[C@H]1C[C@@H]2[C@@H](C1)OCCN2Cc1cccnc1`, the Percent Effect is 1.37% in experiment [1]; -5.33% in [2]; 3.61% in experiment [3]; 10.3% in experiment [4]; 6.39% in experiment [5]; -4.25% in the experiment with Trypanosoma cruzi. The Percent Effect was -52.9% in experiment [6]; 1.54% in [7]; 7.17% in the experiment filed under Homo sapiens; -9.38% in experiment [8]; 3.12% in [9]; 2.5% in experiment [10]. Also, the Percent Effect in [11] is -0.286%.
In the case of `Cc1nc(NCC2CC2)nc2c1COCC21CCN(C)C1` (stereo unspecified), the Percent Effect in experiment [1] was -1.26%; in experiment [2], 18.7%; in experiment [3], -1.49%; in experiment [4], 0.667%; in experiment [5], -4.41%; in the experiment on Trypanosoma cruzi, 2.17%. The Percent Effect in experiment [6] stood at 46.4%; in [7] it was 19.1%; in the experiment filed under Homo sapiens it was 2.6%; in [8], 2.88%; in [9], 4.25%; in experiment [10], 16.7%. The Percent Effect in experiment [11] was -6.2%.
Turning to `CN1CCC2(COCc3cnc(N4CCOCC4)nc32)C1` (stereo unspecified), the Percent Effect is -1.86% in experiment [1]; -1.33% in experiment [2]; -1.51% in [3]; 5.52% in experiment [4]; 4.35% in experiment [5]; -1.18% with Trypanosoma cruzi. Moreover, the Percent Effect in experiment [6] is -0.528%; in experiment [7], 5.36%; in the experiment listed under Homo sapiens it was -2.62%; in experiment [8], -6.09%; in [9], 0%; in [10] it was -5.13%. Besides, in experiment [11], the Percent Effect is -1.41%.
`O=C1CC2(CCN(Cc3ccccn3)C2)CN1c1cncnc1` (stereo unspecified): the Percent Effect is -0.821% in experiment [1]; 0% in [2]; -1.45% in experiment [3]; 2.73% in [4]; -3.03% in [5]; -1.66% with Trypanosoma cruzi. Besides, the Percent Effect in experiment [6] is 0.319%; in experiment [7], 16.1%; in the experiment filed under Homo sapiens it was -0.29%; in [8], -1.07%; in [9], 2.16%; in [10] it was 5.13%. In experiment [11], the Percent Effect stood at 5.33%.
Consider `c1ccc(CN2C[C@@H]3OCCN(CC4CCCO4)[C@@H]3C2)nc1` (stereo partly specified), for which the Percent Effect was -4.3% in [1]; 10.8% in [2]; -0.749% in experiment [3]; -3.75% in [4]; 1.76% in experiment [5]; 4.01% in the experiment on Trypanosoma cruzi. Besides, the Percent Effect in [6] came to 15%; in experiment [7] it was 15.5%; in the experiment listed under Homo sapiens, 22.6%; in experiment [8] it was 4.43%; in experiment [9], 7.57%; in experiment [10] it was 15.4%. For the same compound, the Percent Effect in experiment [11] was -4.89%.
With `Cc1n[nH]c2c1C(c1cnn(C)c1)SCC(=O)N2` (stereo unspecified), the Percent Effect in [1] is -5.19%; in experiment [2] it was 1.33%; in experiment [3], -2.64%; in [4] it was 11.3%; in experiment [5] it was 3.08%; in the experiment on Trypanosoma cruzi, -2.16%. Also, the Percent Effect in experiment [6] is -11.4%; in experiment [7], 11.8%; in the experiment filed under Homo sapiens, 6.26%; in experiment [8], -3.86%; in experiment [9] it was 3.17%; in [10], 12.8%. For the same compound, the Percent Effect in experiment [11] is -9.44%.
